# A number with no mark means an inactive call. For part of these data: Results with a measured potency or affinity are listed apart. The source made the active and inactive calls. Unless noted, how the calls were made is not given here.
# Legend:
# [1] = antimalarial activity against Dd2 strain (AID 2302;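 active means growth inhibition above 50% at the single 2 µM test dose, taken to imply half-maximal potency below 2 µM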;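 further: 0% = DMSO untreated growth and 100% = chloroquine plus artemisinin killed control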); settings: P. falciparum Dd2 in RBCs, LDH growth readout, 72 h; at 2 µM; hits give high values
# [2] = human hepatoma cell viability loss – ATP luminescence, cytotoxicity control for P. falciparum antimalarial project, primary screen (AID 2303;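 active means inhibition above 50%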;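 further: 0% = DMSO wells and 100% = digitonin-killed cells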); settings: HepG2 viability, 24-48 h, at 10 µM, hits give high values
# [3] = target: L-lactate dehydrogenase (Plasmodium falciparum (isolate CDC / Honduras)) (UniProt Q27743); test: PfLDH activity inhibition – cell lysate, 3D7 strain, counter-screen for P. falciparum growth inhibition project (AID 2304);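 further: 0% = vehicle and 100% = reference inhibitor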; settings: P. falciparum 3D7 crude extract, LDH APAD/NBT absorbance; at 2 µM; hits give high values
# Chain of L-lactate dehydrogenase (Plasmodium falciparum (isolate CDC / Honduras)) (Q27743 whole entry, looked up): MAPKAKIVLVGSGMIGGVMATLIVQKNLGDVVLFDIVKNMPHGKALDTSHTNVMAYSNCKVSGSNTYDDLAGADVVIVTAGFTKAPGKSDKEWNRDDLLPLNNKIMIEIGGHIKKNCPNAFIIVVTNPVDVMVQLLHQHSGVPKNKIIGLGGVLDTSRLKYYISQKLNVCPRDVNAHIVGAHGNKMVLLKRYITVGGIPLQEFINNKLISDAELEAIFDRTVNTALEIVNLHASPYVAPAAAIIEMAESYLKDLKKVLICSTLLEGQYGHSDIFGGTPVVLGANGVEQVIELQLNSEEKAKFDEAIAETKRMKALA
# [4] = inhibition of 3D7 malaria parasite growth – strain 3D7 (AID 2306);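 further: 0% = DMSO wells and 100% = chloroquine plus artemisinin control wells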; settings: P. falciparum 3D7 erythrocytic growth, LDH absorbance, 72 h; at 2 µM; hits give high values
# [5] = target: Calcium-dependent protein kinase 1 (Plasmodium falciparum (isolate 3D7)) (UniProt P62344); test: PfCDPK1 kinase inhibitors, biochemical, TCAMS library (AID 1159585; cut-off not given, nearly all actives have IC50 up to about 0.98 µM;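 further: inhibitors leave more ATP so luminescence rises with inhibition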); settings: recombinant PfCDPK1, Kinase-Glo ATP depletion luminescence
# Chain of Calcium-dependent protein kinase 1 (Plasmodium falciparum (isolate 3D7)) (P62344 whole entry, looked up): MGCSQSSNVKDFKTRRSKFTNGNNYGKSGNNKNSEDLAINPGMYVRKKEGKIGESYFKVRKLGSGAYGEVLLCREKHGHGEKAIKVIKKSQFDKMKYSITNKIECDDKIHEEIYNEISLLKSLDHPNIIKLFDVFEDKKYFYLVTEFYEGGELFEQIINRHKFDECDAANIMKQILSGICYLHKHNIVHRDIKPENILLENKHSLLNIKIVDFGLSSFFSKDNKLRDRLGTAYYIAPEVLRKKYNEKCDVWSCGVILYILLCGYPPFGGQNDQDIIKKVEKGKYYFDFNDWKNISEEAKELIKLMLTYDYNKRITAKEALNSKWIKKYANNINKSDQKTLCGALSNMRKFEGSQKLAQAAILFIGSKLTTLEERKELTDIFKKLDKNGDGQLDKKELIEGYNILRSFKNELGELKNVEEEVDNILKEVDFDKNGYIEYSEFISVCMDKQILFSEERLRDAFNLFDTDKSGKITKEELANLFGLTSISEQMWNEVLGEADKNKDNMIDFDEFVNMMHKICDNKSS
# [6] = target: Plasmodium falciparum protein kinase 6 (PK6, PF3D7_1337100) (UniProt Q8IDW1); test: PfPK6 kinase inhibitors, biochemical, TCAMS library (AID 1159586); settings: recombinant PfPK6, Kinase-Glo ATP depletion luminescence
# Chain of Plasmodium falciparum protein kinase 6 (PK6, PF3D7_1337100) (Q8IDW1 1-305): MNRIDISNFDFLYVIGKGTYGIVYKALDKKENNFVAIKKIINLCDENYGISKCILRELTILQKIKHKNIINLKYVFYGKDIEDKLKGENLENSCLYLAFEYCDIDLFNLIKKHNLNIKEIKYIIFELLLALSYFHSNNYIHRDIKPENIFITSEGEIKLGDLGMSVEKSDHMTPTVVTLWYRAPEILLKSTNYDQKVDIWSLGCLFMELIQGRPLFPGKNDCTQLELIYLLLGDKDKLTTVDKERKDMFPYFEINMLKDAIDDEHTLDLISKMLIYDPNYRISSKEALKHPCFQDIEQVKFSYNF
# [7] = target: Protein kinase 7 (PK7), Plasmodium falciparum 3D7 (PF3D7_0213400) (UniProt Q7YTF7); test: inhibition of Plasmodium PK7 catalytic activity – biochemical, TCAMS antimalarial set, Kinase-Glo luminescence (AID 1159587); settings: recombinant PfPK7, Kinase-Glo ATP depletion luminescence
# Chain of Protein kinase 7 (PK7), Plasmodium falciparum 3D7 (PF3D7_0213400) (Q7YTF7 1-343): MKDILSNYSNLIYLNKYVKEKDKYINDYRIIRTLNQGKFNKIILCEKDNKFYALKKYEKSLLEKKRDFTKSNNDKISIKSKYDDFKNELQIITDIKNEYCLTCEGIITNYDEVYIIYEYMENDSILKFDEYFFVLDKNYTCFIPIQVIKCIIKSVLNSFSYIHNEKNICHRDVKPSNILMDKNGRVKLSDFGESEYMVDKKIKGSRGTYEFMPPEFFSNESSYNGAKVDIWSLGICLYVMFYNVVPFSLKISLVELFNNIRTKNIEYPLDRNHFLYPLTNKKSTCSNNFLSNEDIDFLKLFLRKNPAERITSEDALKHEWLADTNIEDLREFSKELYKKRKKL
# [8] = target: Calcium-dependent protein kinase 4 (Plasmodium falciparum (isolate 3D7)) (UniProt Q8IBS5); test: PfCDPK4 kinase inhibitors, biochemical, TCAMS library (AID 1159588; cut-off not given, nearly all actives have IC50 up to about 0.91 µM); settings: recombinant PfCDPK4, Kinase-Glo ATP depletion luminescence
# Chain of Calcium-dependent protein kinase 4 (Plasmodium falciparum (isolate 3D7)) (Q8IBS5 whole entry, looked up): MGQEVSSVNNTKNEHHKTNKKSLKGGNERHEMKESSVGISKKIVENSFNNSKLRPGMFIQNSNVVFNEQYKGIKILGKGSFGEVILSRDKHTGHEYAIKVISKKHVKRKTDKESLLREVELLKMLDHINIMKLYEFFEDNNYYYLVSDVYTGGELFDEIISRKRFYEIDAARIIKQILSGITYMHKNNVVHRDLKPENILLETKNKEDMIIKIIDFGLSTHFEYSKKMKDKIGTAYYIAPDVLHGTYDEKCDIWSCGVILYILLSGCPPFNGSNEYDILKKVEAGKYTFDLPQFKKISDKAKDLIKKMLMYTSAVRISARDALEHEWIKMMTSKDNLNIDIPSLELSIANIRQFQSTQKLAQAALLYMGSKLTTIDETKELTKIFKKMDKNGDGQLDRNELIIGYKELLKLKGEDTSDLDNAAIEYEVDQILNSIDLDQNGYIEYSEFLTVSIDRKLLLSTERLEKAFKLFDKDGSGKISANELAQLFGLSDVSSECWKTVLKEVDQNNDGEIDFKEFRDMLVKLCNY
SMILES,growth inhibition [1],inhibition [2],inhibition [3],growth inhibition [4],outcome [5],outcome [6],outcome [7],outcome [8]
CCCC(C)Nc1nc(C)cc(N[C@@H](CC(C)C)C(=O)Nc2ccc(OC)cc2)n1 (some centres undefined),68% (active),18%,-1%,98% (active),inactive,inactive,inactive,inactive
CC(Cc1ccc(OCC(=O)NCC2CCN(CCc3cccc(Cl)c3)CC2)cc1)NCCc1cccc(Cl)c1 (centres undefined),85% (active),100% (active),-8%,96% (active),inactive,inactive,inactive,inactive
CS(=O)(=O)c1ccccc1CNC(=O)c1cccc(-c2ccc(-c3nc4ccc(C(F)(F)F)cc4[nH]3)cc2)c1,7%,86% (active),3%,95% (active),inactive,inactive,inactive,inactive

# — PubChem BioAssay
